Screening data (PubChem)
Dicer inh: inhibitors of human Dicer processing of pre-microRNA | cat-ELCCA pre-miR-21 Dicer processing, chemiluminescence; active compounds read high | z-score at 25 µM | 47,000 compounds, 6% hits | AID 1347074; in the data active = z-score above about 3, passing the limit was not always enough;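 note: plate controls were vehicle for no effect and no enzyme for full effect; higher signal means more uncleaved substrate so more Dicer inhibition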
* hit, by the source's call. This is one part of a sample in which hits are shown more often than they occur.

How did O=C(O)/C=C/C(=O)Nc1ccc(C2CCCCC2)cc1 do in these assays?
Dicer inh: 1.4

How did CC(=O)c1ccc(NC(=O)CSCC(=O)O)cc1 do in these assays?
Dicer inh: 4.3*

Results for O=C(CC(C(=O)O)C1CCCO1)NC1CCCCC1 (stereo not given) ?
Dicer inh: -0.13

How did COc1ccc(N2C(=O)C3C4c5ccccc5C(CO)(c5ccccc54)C3C2=O)cc1 (stereo not given) do in these assays?
Dicer inh: -0.87

How did O=C(Nc1ccc2c(c1)OCO2)c1cnn2c1NC(c1ccco1)CC2C(F)(F)F (stereo not given) do in these assays?
Dicer inh: 5*

How did O=C(c1cc2ccccc2s1)N1CCOCC1 do in these assays?
Dicer inh: 3.2*

What do the screens show for `CC1=C(C(=O)OCc2ccccc2)C(c2ccc(C)o2)C2=C(CC(C)(C)CC2=O)N1` (stereo not given)?
Dicer inh: 0.64

Results for CC1=C(C(=O)OCC(C)C)C(c2ccc(F)cc2)C2=C(CC(c3ccccc3)CC2=O)N1 (stereo not given) ?
Dicer inh: 0.98

How did COc1ccc(O)c(C2=NN3C(C2)c2ccccc2OC3c2ccc(O)c(OC)c2)c1 (stereo not given) do in these assays?
Dicer inh: 2.6

Results for Cc1cc(C)c2cc(C(=O)N(C)c3ccc(F)cc3F)[nH]c2c1 ?
Dicer inh: -2.4

How did CCOC(=O)C1C(c2ccc(C#N)cc2)C(C(=O)OCC)C(O)(C(F)(F)F)NC1(O)C(F)(F)F (stereo not given) do in these assays?
Dicer inh: 1.4

What do the screens show for `Nc1ncc(-c2nnnn2-c2ccc(F)cc2)c(C(F)(F)F)n1`?
Dicer inh: 1.8

What do the screens show for `COc1ccc(C2CC(=O)C3=C(C2)NC(C)=C(C(=O)OCC(C)C)C3c2ccncc2)cc1` (stereo not given)?
Dicer inh: 0.73

How did CC(C)(C)NC1CC(=O)N(c2ccccc2)C1=O (stereo not given) do in these assays?
Dicer inh: -2.2

How did CC(C)(C)c1cc(-c2cc(C(F)(F)F)nc(N)n2)c2c(c1)C(C)(C)CC2 do in these assays?
Dicer inh: -0.57

Results for Cc1ccc(S(=O)(=O)CCN2C(=O)CSC2=O)cc1 ?
Dicer inh: -0.24

How did COc1cc2c(C(=O)O)c(C)n(-c3ccccc3)c2cc1Br do in these assays?
Dicer inh: 3.1*

How did CC(C)(C)c1ccc2c(c1)CN(Cc1ccccc1)CO2 do in these assays?
Dicer inh: 2.6

Results for CCCNC(=O)NCCN1CCNC1=O ?
Dicer inh: -0.07

What do the screens show for `Cc1ccccc1OCC(O)Cn1cnc2ccccc21` (stereo not given)?
Dicer inh: 2

Results for CCOC(=O)c1cc(CC)sc1NC1=NS(=O)(=O)c2ccccc21 ?
Dicer inh: -0.56

What do the screens show for `Cc1[nH]nc2c1C(c1ccc(OC(=O)N3CCOCC3)cc1)C(C#N)=C(N)O2` (stereo not given)?
Dicer inh: -1.4

How did CCOCCOC(=O)C1=C(C)NC2=C(C(=O)CC(C)(C)C2)C1c1ccc(O)c(OCC)c1 (stereo not given) do in these assays?
Dicer inh: -0.34

What do the screens show for `O=C(Oc1ccc2c(=O)ccoc2c1)c1ccc(Cl)cc1Cl`?
Dicer inh: 2.1

Results for Cn1c(=O)oc2cc(S(=O)(=O)Nc3ccc(C(=O)O)cc3)ccc21 ?
Dicer inh: 2

Results for CSC(=NC#N)N1CCC(C(=O)c2ccccc2)CC1 ?
Dicer inh: -0.6

How did Fc1cccc(CN2CCC(N3CCCC3)CC2)c1 do in these assays?
Dicer inh: 0.41

How did COc1ccc(C2Nc3c(C)cccc3-c3cc(C)nn32)cc1O (stereo not given) do in these assays?
Dicer inh: 3.9*

How did CCCCC(=O)N(c1ccc2oc(=O)sc2c1)S(=O)(=O)c1cc(OC)ccc1OC do in these assays?
Dicer inh: 5.2*

What do the screens show for `CC(C)S(=O)(=O)c1csc(C(=O)N/N=C/C(C)(C)C)c1-n1cccc1`?
Dicer inh: -1.9

How did COc1ccc(OC)c(C2C(C#N)=C(N)Oc3n[nH]c(C(C)(C)C)c32)c1 (stereo not given) do in these assays?
Dicer inh: -1.9

Results for N#CC(=NCCC1=CCCCC1)C1=C(O)c2ccccc2C1=O ?
Dicer inh: -0.31

Results for O=C1c2cc(S(=O)(=O)O)ccc2-c2ccc(S(=O)(=O)O)cc21 ?
Dicer inh: -0.18

How did Cn1cnc([N+](=O)[O-])c1N1CCC(C(N)=O)CC1 do in these assays?
Dicer inh: -1.6

Results for COC(=O)C1=C(C)NC2=C(C(=O)CC(c3ccccc3OC)C2)C1c1cccc(OC)c1OC (stereo not given) ?
Dicer inh: -0.37

Results for COc1ccc(C2CC(C(F)(F)F)n3ncc(C(=O)NCC4CCCO4)c3N2)cc1OC (stereo not given) ?
Dicer inh: -0.63

How did COC(=O)c1sc(N2C(=O)C(O)=C(C(=O)c3cccs3)C2c2ccc(C(C)C)cc2)nc1C (stereo not given) do in these assays?
Dicer inh: 2.4

What do the screens show for `O=C(NC(=S)NNc1ncc(C(F)(F)F)cc1Cl)c1ccccc1`?
Dicer inh: -2.2

Results for O=C(Cc1ccccc1)c1ccc(Cl)cc1 ?
Dicer inh: -0.54

What do the screens show for `CCCS(=O)(=O)N1CCN(C(=O)c2ccco2)CC1`?
Dicer inh: 2.7

What do the screens show for `O=C(Nc1ccc(OC(F)(F)F)cc1)C1CCc2ccccc2O1` (stereo not given)?
Dicer inh: -1.8

Results for CC(C)c1ccc(NC2(C#N)CCCCC2)cc1 ?
Dicer inh: 1.4

What do the screens show for `CCCCSC1=C(C#N)C(=O)NC(CC(C)C)S1` (stereo not given)?
Dicer inh: 2.9

Results for CC12CN3CC(C)(CN(C1)C3c1cc(Br)ccc1O)C2 (stereo not given) ?
Dicer inh: 0.72

How did CCCCC(CC)C(=O)Nc1nc2ccc(S(C)(=O)=O)cc2s1 (stereo not given) do in these assays?
Dicer inh: 4.8*

How did CC(C(=O)N/N=C/C(C)(C)C)n1nnc(-c2cc(C(F)(F)F)cc(C(F)(F)F)c2)n1 (stereo not given) do in these assays?
Dicer inh: -0.75

How did N#CC(C#N)=NNc1ccc(F)c(C(F)(F)F)c1 do in these assays?
Dicer inh: 4.1

What do the screens show for `C(=C\c1nc2ccccc2o1)/c1ccccc1`?
Dicer inh: -0.71

What do the screens show for `O=C(Nc1ccc(Cl)cc1)ON=C1CC2CCCC(C1)N2Cc1ccccc1`?
Dicer inh: -1.5

What do the screens show for `CCOC(=O)c1c(C)n(-c2ccc(N(C)C)cc2)c2ccc(OCC(N)=O)cc12`?
Dicer inh: 4.6*

How did COc1ccc(CN2CCC(N3CCCCC3)CC2)cc1Br do in these assays?
Dicer inh: 3.7*

How did O=C(Cn1nc(C(F)(F)F)c2c1CCC2)Nc1ccc(-n2cccc2)c(Cl)c1 do in these assays?
Dicer inh: 0.53

Results for COc1ccc(-c2nnc(SCc3cccc4ccccc34)o2)cc1 ?
Dicer inh: -0.09

How did CCNc1nc2ccc(Cl)cc2nc1NCC do in these assays?
Dicer inh: 4.6*

How did Cc1ccc(SCC(=O)Nc2nnc(SCC(=O)Nc3ccc(F)c(F)c3F)s2)cc1 do in these assays?
Dicer inh: -0.51

Results for O=C(CSCc1csc2ccccc12)NCc1ccc2c(c1)OCO2 ?
Dicer inh: -0.3

What do the screens show for `C=CCOC(=O)C1=C(C)NC2=C(C(=O)CCC2)C1c1ccc(CC)cc1` (stereo not given)?
Dicer inh: 0.64

Results for CCOC(=O)c1cc(Sc2n[nH]c(-c3ccccc3)n2)cc(C(=O)OCC)n1 ?
Dicer inh: -0.49

How did Cn1c(=O)c2c(nc(Cl)n2Cc2ccccc2)n(C)c1=O do in these assays?
Dicer inh: -3.9
